Each structure is given as a SMILES string. Results filed as inconclusive are left out. Unmarked numbers belong to inactive results. Calls follow the shape of the dose curve; as a rule, active = well fitted curve in the direction sought with a large enough effect; inconclusive = small, poorly fitted or top-dose-only effect, or another doubt; inactive = no such curve, though single readings can be large or run the other way. Peptide text beside a SMILES is read from it. * marks the point of attachment. Hexanoyl = CCCCCC(=O)*

Consider 40 compounds from PubChem BioAssay (NCATS).

The experiment can be described thus: HPAF-II 12hr Apoptosis Induction qHTS against the NCATS CANVASS Library (AID 1347358). Also: 0% is about no effect. The settings on record: HPAF-II caspase-3/7 Caspase-Glo luminescence; series mostly up to 46.1 µM; caspase activation: at the top concentration. An excerpt:
Natural products and their derivatives continue to be wellsprings of nascent therapeutic potential. However, many laboratories have limited resources for biological evaluation, leaving their previously isolated or synthesized compounds largely or completely untested. To address this issue, the Canvass library of natural products was assembled (https://tripod.nih.gov/canvass), in collaboration with academic and industry researchers, for quantitative high-throughput screening (qHTS) across a diverse set of cell-based and biochemical assays. The pure (>85% purity by liquid chromatography/mass spectrometry [LC/MS]) Canvass library of 346 natural products were submitted by 45 academic laboratories and companies around the world. We collected pure natural products to circumvent deconvolution and structure elucidation due to time and resource limitations. The library was formatted into 1536-well plates and evaluated in 50 qHTS (in an 11-pnt concentration series) bioassays with broad scope of disease-relevant mechanisms. The resulting data set from 50 different assays was then systematically analyzed to identify overall trends and specific natural products with interesting biological activities. Reported herein are the results of each individual qHTS and their corresponding assay protocol. The Caspase-Glo (R) (Promega) is a homogeneous, luminescent assay that measures caspase activity. The detection substrate contains tetrapeptide sequence DEVD in an "add-mix-measure" format. The reagent generates a luminescent signal produced by a thermostable luciferase. The luminescence is proportional to the amount of caspase activity in the assay reaction. National Center for Advancing Translational Sciences (NCATS), Rockville, MD National Institute of Health (NIH), Bethesda, Maryland
Cancer Cell Apoptosis Assay 1. In a 1536 well, white solid bottom tissue culture plates (Corning 7494), HPAF-II cancer cells in DMEM + 10% FBS + 1% P/S media were dispensed in each well at a final concentration of 500 cells / well (5uL volume) using the Multidrop Combi (Thermo Fisher Scientific) dispenser. 2. Compounds were pin transferred (~23nL volume) via Wako Pin-tool (Wako Automation, Richmond VA) equipped with a 1536 pin head. The assay plates were treated with compounds in a concentration series with a final concentration range of 0.17nM to 103uM. 3. Doxorubicin was used as a control in a 16pnt titration (1mM; 1:2 dilution; 16-points; n = 2; column 3, rows 1 - 32) and was pin transferred via Wako Pin-tool equipped with a 1536 pin head. The final concentration range of doxorubicin is 0.1nM - 4uM. 4. The assay plates were incubated for 12 hours at 37 degrees C/5% CO2/95% Rh. 5. 3uL Caspase-Glo 3/7 (R) (Promega) detection reagent was then added to the assay plates (columns 2 - 48, rows 1 - 32) and incubated at room temperature, covered from light, for 15 min. 6. Luminescence signal was acquired via the ViewLux plate reader (PerkinElmer) using a clear filter, 20 second exposure and 2x binning settings.
For `C/C(=C\[C@@H](C)CC/C=C/CC/C=C/C(=O)O)[C@@H](O)[C@H](C)C(=O)CCCC1CC(=O)NC(=O)C1`, the “caspase activation” value is -2.44%.
To `COc1cc2c(cc1OC)[C@@H](c1ccc3c(c1)OCO3)C(C)C(C)C2=O` (stereo not given in full) belongs -1.96%; to `C=C[C@@]1(C)CC[C@@H]([C@H](C)C(=O)/C=C/C(C)(C)O)O1`, 3.65%.
The same measure for `C=C1C[C@H]2O[C@@H]3[C@@H]4[C@H](CC[C@@](C)(O)[C@@H]42)[C@H](C)COC3(C)[C@@H](OC(=O)CCCCCCC)CC1=O` (stereo not given in full): 18.8%.
As for `O=C1c2c(O)cc(O)cc2OC(c2ccc(O)cc2)C1O` (stereo not given), the “caspase activation” value was -0.458%.
The same measure for `CCCCCC(=O)N[C@@H](CC(C)C)C(=O)N[C@H](C=O)CCC(=O)O` (Hexanoyl-Leu-Glu-aldehyde): 5.06%; for `Cc1cc(C)c(O)c(C(=O)CC2CC(=O)NC(=O)C2)c1`: 5.14%; for `O=C1OC(CCO)c2cccc(O)c21` (stereo not given): -3.22%.
With `C[C@]12CC[C@]3(C1)[C@H](CC2=O)C[C@@H](OC(=O)c1ccccc1)[C@H]1[C@](C)(C(=O)O)CCC[C@@]13C`, the “caspase activation” value is -3.22%.
For `CC(=O)O[C@H]1c2ccccc2-c2c3c(cc4c2[C@@H]1N(C(C)=O)CC4)OCO3`, the “caspase activation” value is -5.17%.
To `C=C1C(=O)O[C@H]2[C@H]1CCC(C)=C1CC[C@@](C)(O)[C@@H]12` belongs 2.99%; to `CC(=O)c1c(C)cc2c(c1O)C(=O)c1c(O)cc(O)cc1C2=O`, 1.77%; to `COc1cc([C@@H]2c3cc4c(cc3C[C@@]3(O[C@@H]5O[C@H](CO)[C@@H](O)[C@H](O)[C@H]5O)COC(=O)[C@H]23)OCO4)cc(OC)c1OC`, 0.777%.
The same measure for `CC(=O)N[C@H](C)c1nc(/C=C/C=C/C(=O)CC2CC(=O)CC[C@]2(C)O)cs1` (stereo not given in full): -2.25%.
To `CC1=C[C@H]2[C@H]3C(=O)C(c4ccc(O)cc4)=C[C@@]3(c3ccc(O)cc3)[C@@H]1C(=O)[C@]2(C)O` belongs -3.05%; to `C=C1CC[C@@H](Br)C(C)(C)[C@]12CC=C(C)C(=O)C2`, -2.39%.
As for `O=C1CC(c2ccc(O)cc2)Oc2cc(O)ccc21` (stereo not given), the “caspase activation” value is 2.73%.
To `C[C@@]12C[C@@H](C[C@@H]3C(=O)O[C@@H](c4ccoc4)[C@H](OC(=O)c4ccccc4)[C@@H]31)OC2=O` belongs 8.24%.
The same measure for `CC(CCC[C@]1(C)C(=O)C=C[C@@]23C[C@]4(C)O[C@@H](C[C@@H]4[C@H]2O)C31)C(=O)O` (stereo not given in full): -2.15%.
The same measure for `CCC(=O)N[C@@H](C[C@H](C)C(Cl)(Cl)Cl)C(=O)N1C(=O)C=C(OC)[C@@H]1CC(C)C`: 0.955%.
On to `COc1cc(C2C3=C(Cc4cc5c(cc42)OCO5)C(=O)OC3)cc(OC)c1OC` (stereo not given), for which the “caspase activation” value is 5.96%.
In the case of `CO[C@H]1/C=C/CCCCC(=O)O[C@@H](/C(C)=C/[C@H](C)C(=O)C[C@H](O)CC2CC(=O)NC(=O)C2)[C@@H](C)C1`, the “caspase activation” value is 3.43%.
The same measure for `C/C(=C\[C@H](C)C(=O)CCCC1CC(=O)NC(=O)C1)[C@@H]1OC(=O)/C=C/CC/C=C/[C@H](O)[C@@H](O)[C@@H]1C`: 6.3%; for `COc1ccc2[nH]c3c(c2c1)CCN1C[C@H]2C[C@@H](OC(=O)c4cc(OC)c(OC)c(OC)c4)[C@H](OC)[C@@H](OC)[C@H]2C[C@H]31`: 5.01%; for `C/C1=C/[C@@H](C)[C@H](O)C/C=C/CC/C=C/C(=O)O[C@@H]1[C@H](C)C(=O)CCCC1CC(=O)NC(=O)C1`: -4.82%.
Take `C[C@@]1(CCC(=O)Nc2c(O)ccc(C(=O)O)c2O)C(=O)C=C[C@]23C[C@H]4C[C@H](O[C@@]4(C)C2)C31` (stereo not given in full): the “caspase activation” value is 2.83%.
The same measure for `COc1ccc([C@@H]2c3cc4c(cc3C(=O)C(C)C2C)OCO4)cc1OC` (stereo not given in full): 1.28%; for `CN1CC[C@]23c4ccccc4N[C@H]1[C@]21CCN(C)[C@H]3Nc2ccccc21`: 1.3%.
To `CC(C)=CCC/C(C)=C/Cc1cc([C@@H]2CC(=O)c3c(cc(O)c(CC=C(C)C)c3O)O2)ccc1O` belongs -2.37%; to `O=c1cc(-c2ccc(O)cc2)oc2cc(O)c([C@@H]3OC(CO)[C@H](O)[C@@H](O)[C@H]3O)c(O)c12` (stereo not given in full), -1.71%; to `CC(C)C[C@@H]1c2c(O)c(C=O)c(O)c(C=O)c2O[C@]2(C)C=C[C@@H](C(C)C)C[C@H]12`, 5.02%.
The same measure for `COC1C(C)OC(OCC23C[C@@H]4[C@H](C)CC[C@H]4C4(C=O)CC2C=C(C(C)C)C34C(=O)O)[C@@H](O)[C@H]1O` (stereo not given in full): -3.06%; for `C=C1C[C@H]2O[C@@H]3[C@@H]4[C@H](CC[C@@](C)(O)[C@@H]42)[C@H](C)COC3(C)[C@@H](OC(=O)CCCCCCC)C[C@H]1O` (stereo not given in full): 1.36%.
`CN1CC[C@@]23c4ccccc4N[C@@H]1[C@@]21CCN(C)[C@@H]3Nc2ccccc21`: the “caspase activation” value was 5.22%.
Take `C/C=C(/CO)C(=O)O[C@@H]1[C@H](O)[C@@H](C(=O)OC)O[C@@H]2C[C@H]3OC(n4cnc5c(N)ncnc54)[C@H](OC)[C@H]3O[C@@]12O` (stereo not given in full): the “caspase activation” value is 0.804%.
With `CC(=O)Oc1cc2c(c(OC(C)=O)c1C1CCc3cc(Cl)c(Cl)n31)C(=O)n1c-2cc(Cl)c1Cl` (stereo not given), the “caspase activation” value is 4.95%.
The same measure for `C/C=C(/C)c1c(Cl)c(OC)c(C)c2c1Oc1c(Cl)c(O)c(Cl)c(C)c1C(=O)O2`: -2.6%; for `C/C(=C\[C@H](C)C(=O)/C=C/CC1CC(=O)NC(=O)C1)[C@@H]1OC(=O)CCCC/C=C/[C@H](O)[C@@H](O)[C@@H]1C`: 4.28%.
Take `C=CC(C)(C)C(=O)[C@@H](C)[C@@H]1CC[C@@](C)(C=C)O1`: the “caspase activation” value is -2.95%.
To `C=C1[C@@]2(C)CC3C4(C)CCC(O)C(C)(C)C4CCC3(C)[C@]1(C(=O)OC)C(=O)C(C)(O)C2=O` (stereo not given in full) belongs -2.8%.
